Measurements published in PubChem BioAssay (Tox21).
Results filed as inconclusive are left out. Active and inactive are the calls of the source. Unless noted, the call rests on the fitted dose curve.

Assays:
[1] = Nuclear factor erythroid 2-related factor 2/antioxidant responsive element (Nrf2/ARE) small molecule agonists: qHTS cell viability counter screen in human keratinocytes (AID 1919968; active means well fitted curve in the direction sought with a large enough effect in the repeat runs; an effect the other way counts as inactive or inconclusive; further: nearly all actives have a fitted effect of over 55% in size)
How it was run: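 Measured as CellTiter-Fluor fluorescence, this readout tracks cytotoxicity in the same wells as the ARE-luciferase screen. HaCaT reporter cells (1,500/well) received compounds after a 5 h pre-incubation and were exposed for 23 h.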

[2] = G protein-coupled receptor (GPCR) small molecule agonists, calcium flux assay: HEK293 wild type cell line counter screen (AID 1920065)
How it was run: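 Readout: fluorescence at 480 nm excitation/540 nm emission, sampled at 1 s intervals for 3 min. Cells had been cultured 18 h, then dye-loaded 1 h at 37 C before compound or ATP addition.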

[3] = p53 small molecule agonists, cell-based qHTS assay with human liver microsomes (AID 1963577);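 further: p53 response element beta-lactamase reporter cells with liver microsomes plus NADPH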
How it was run: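 In this qHTS, p53 response-element beta-lactamase cells receive test compound together with a microsome/NADPH activating system (0.5 mg/mL final each) and are incubated 16 h at 37 C before LiveBLAzer fluorescence detection.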

[4] = p53 small molecule agonists, cell-based qHTS assay with rat liver microsomes (AID 1963578)
How it was run: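 Agonist mode in p53RE-bla reporter cells, with compounds co-incubated 16 h at 37 C alongside 0.5 mg/mL rat liver microsomes and 0.5 mg/mL NADPH (final), followed by a 2 h LiveBLAzer detection step.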

[5] = p53 small molecule agonists, cell-based qHTS assay with human liver microsomes: qHTS cell viability counter screen (AID 1963579); further: nearly all actives have a fitted effect of over 45% in size
How it was run: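 Metabolically activated exposure: compounds, human liver microsomes and NADPH (0.5 mg/mL final apiece) were added to p53RE-bla cells seeded 5 h earlier, left 16 h at 37 C, and then assessed for viability by CellTiter-Glo luminescence.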

[6] = p53 small molecule agonists, cell-based qHTS assay with rat liver microsomes: qHTS cell viability counter screen (AID 1963580); further: nearly all actives have a fitted effect of over 45% in size
How it was run: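 In HCT-116 cells carrying a p53 response element-bla reporter, compounds were metabolically activated in situ by rat liver microsomes with NADPH over 16 h. Cell ATP content then served as the cytotoxicity measure.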

[7] = p53 small molecule agonists, cell-based qHTS assay: qHTS cell viability counter screen (AID 1963581); further: nearly all actives have a fitted effect of over 45% in size
How it was run: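 In the same plates used for the p53 bla reporter, HCT-116 cells given compounds for 16 h at 37 C received CellTiter-Glo; luminescence was recorded 30 min later at room temperature.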

[8] = p53 small molecule agonists, cell-based qHTS assay (AID 1963582; active means well fitted activation curve with a large enough effect in the signal ratio in the repeat runs, not every such curve was filed as active; the % refers to the signal ratio)
How it was run: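 Compounds are pin-transferred in DMSO onto p53RE-bla cells and incubated 16 h at 37 C. The B/G FRET beta-lactamase substrate is then applied for 2 h at RT and fluorescence recorded.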

[9] = target: 5-hydroxytryptamine receptor 2A (Homo sapiens) (UniProt P28223); assay: 5-hydroxytryptamine receptor 2A (HTR2A) small molecule antagonists, cell-based qHTS assay (AID 1963586); further: nearly all actives have a fitted effect of over 45% in size
How it was run: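 Antagonist-mode intracellular calcium assay: DOI (4 nM) added after 5 min compound pre-incubation at room temperature to dye-loaded HTR2A-CHO cells. Fluorescence followed for 3 min, sampled every second.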

[10] = target: 5-hydroxytryptamine receptor 2A (Homo sapiens) (UniProt P28223); assay: 5-hydroxytryptamine receptor 2A (HTR2A) small molecule agonists, cell-based qHTS assay (AID 1963587); further: nearly all actives have a fitted effect of over 30% in size
How it was run: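 HTR2A-CHO cells, plated 18 h at 37 C/5% CO2, dye-loaded 1 h at 37 C; compounds in DMSO added by pin tool (agonist mode). Intracellular calcium flux read as kinetic fluorescence on FDSS over 2 min at 1 s intervals.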

[11] = target: Muscarinic acetylcholine receptor M1 (Homo sapiens) (UniProt P11229); assay: Cholinergic receptor muscarinic 1 (CHRM1) small molecule antagonists, cell-based qHTS assay (AID 1963588); further: nearly all actives have a fitted effect of over 40% in size
How it was run: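 CHRM1-CHO calcium-flux assay, antagonist mode. Cells were seeded 18 h, dye-loaded 1 h at 37 C and given compound for 5 min at RT, then acetylcholine was added at 50nM. FDSS fluorescence was read 3 min; 15 concentrations, three runs.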

[12] = target: Muscarinic acetylcholine receptor M1 (Homo sapiens) (UniProt P11229); assay: Cholinergic receptor muscarinic 1 (CHRM1) small molecule agonists, cell-based qHTS assay (AID 1963589); further: nearly all actives have a fitted effect of over 35% in size
How it was run: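 Each compound was tested at 15 concentrations across three independent runs on dye-loaded CHO cells stably expressing human CHRM1, reading intracellular calcium fluorescence kinetically at 1 sec intervals.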

[13] = cAMP Responsive Elements (CRE) small molecule agonists, cell-based qHTS assay (AID 1963590)
How it was run: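 Cell line: CRE-bla HEK 293T; medium DMEM/10% dialyzed FBS/0.1 mM NEAA/1 mM pyruvate/25 mM HEPES; 3 h compound exposure; beta-lactamase FRET readout after 2 h substrate loading at RT.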

[14] = target: Beta-2 adrenergic receptor (Homo sapiens) (UniProt P07550); assay: Adrenergic beta2 receptor (ADRB2) small molecule antagonists, cell-based qHTS assay (AID 1963592); further: series mostly up to about 92 µM; nearly all actives have a fitted effect of over 50% in size
How it was run: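 Cells (CHO, stable ADRB2 overexpression) incubated 18-20hr at 37C; compounds added from DMSO; agonist mix (1nM isoproterenol, 100uM IBMX, 25uM Ro-20-1724) added; 0.5hr RT; d2-cAMP and anti-cAMP-cryptate added; 1hr RT; 665/615 nm read.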

[15] = target: Beta-2 adrenergic receptor (Homo sapiens) (UniProt P07550); assay: Adrenergic beta2 receptor (ADRB2) small molecule agonists, cell-based qHTS assay (AID 1963593);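 further: CHO cells stably overexpressing human ADRB2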
How it was run: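 CHO cells stably over-expressing ADRB2 were plated overnight at 37C, then dosed with compounds plus a stimulation mix containing 100uM IBMX and 25uM Ro-20-1724 for 0.5hr at room temperature. cAMP was measured by HTRF competition, 1hr.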

[16] = target: D(2) dopamine receptor (Homo sapiens) (UniProt P14416); assay: Dopamine D2 receptor (DRD2) small molecule agonists, cell-based qHTS assay (AID 1963594); further: nearly all actives have a fitted effect of over 35% in size
How it was run: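 HEK293 cells stably expressing DRD2 were cultured 24 h at 37 C, then given Ro20-1724 (0.1 mM final) and compounds for 10 min at room temperature. NKH477 (200nM) was then added for 30 min. cAMP was read by HTRF.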

[17] = target: D(2) dopamine receptor (Homo sapiens) (UniProt P14416); assay: Dopamine D2 receptor (DRD2) small molecule antagonists, cell-based qHTS assay (AID 1963595; active means well fitted inhibition curve with a large enough effect in the signal ratio in the repeat runs, with a control signal flat; the % refers to the signal ratio)
How it was run: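 Antagonism was scored as restored cAMP in HEK293-DRD2 cells. These cells were stimulated with 200 nM NKH477 and 12 nM quinpirole for 30 min at room temperature, in the presence of 0.1 mM Ro20-1724.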

[18] = target: Gonadotropin-releasing hormone receptor (Homo sapiens) (UniProt P30968); assay: Human gonadotropin-releasing hormone receptor (GnRHR) small molecule agonists, calcium flux assay in GnRHR-HEK293 cells (AID 1920063); further: nearly all actives have a fitted effect of over 35% in size
How it was run: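 Fluorescence kinetics (480 nm excitation, 540 nm emission; 3 min, 1 s steps) report calcium mobilisation in human GnRHR-HEK293 cells in agonist mode. Dye incubation: 1 h, 37 C.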

[19] = target: KiSS-1 receptor (Homo sapiens) (UniProt Q969F8); assay: Human kisspeptin (KISS1R) small molecule agonists, calcium flux assay in KISS1R-HEK293 cells (AID 1920064; active means well fitted curve in the direction sought with a large enough effect in the repeat runs; an effect the other way counts as inactive or inconclusive)
How it was run: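 Measures KISS1R agonism through calcium-sensitive dye fluorescence in stably transfected HEK293 cells, read for 3 min after pin-tool compound delivery; 15-point titrations in triplicate.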

[20] = cAMP Responsive Elements (CRE) small molecule antagonists, cell-based qHTS assay (AID 1963591; active means well fitted inhibition curve with a large enough effect in the signal ratio in the repeat runs, not every such curve was filed as active; the % refers to the signal ratio)
How it was run: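 Inhibition of NKH477-driven (0.25 uM final) CRE-beta-lactamase signal in HEK293T cells, 3 h compound exposure at 37 °C, detected by FRET substrate fluorescence.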

Measured: Potency

D(2) dopamine receptor (Homo sapiens), sequence (P14416 whole entry, looked up): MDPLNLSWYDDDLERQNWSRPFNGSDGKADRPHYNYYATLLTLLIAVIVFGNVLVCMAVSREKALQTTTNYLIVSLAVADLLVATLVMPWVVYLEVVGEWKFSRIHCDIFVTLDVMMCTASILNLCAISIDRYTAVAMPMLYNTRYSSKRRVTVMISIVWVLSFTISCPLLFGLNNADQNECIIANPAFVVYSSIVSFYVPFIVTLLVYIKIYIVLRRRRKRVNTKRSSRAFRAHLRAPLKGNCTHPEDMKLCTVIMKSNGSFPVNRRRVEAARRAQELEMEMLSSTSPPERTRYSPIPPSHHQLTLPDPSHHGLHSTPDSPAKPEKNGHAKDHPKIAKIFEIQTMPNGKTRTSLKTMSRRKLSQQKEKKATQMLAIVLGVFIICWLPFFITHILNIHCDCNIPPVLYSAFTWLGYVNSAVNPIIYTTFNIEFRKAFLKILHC
KiSS-1 receptor (Homo sapiens), sequence (Q969F8 whole entry, looked up): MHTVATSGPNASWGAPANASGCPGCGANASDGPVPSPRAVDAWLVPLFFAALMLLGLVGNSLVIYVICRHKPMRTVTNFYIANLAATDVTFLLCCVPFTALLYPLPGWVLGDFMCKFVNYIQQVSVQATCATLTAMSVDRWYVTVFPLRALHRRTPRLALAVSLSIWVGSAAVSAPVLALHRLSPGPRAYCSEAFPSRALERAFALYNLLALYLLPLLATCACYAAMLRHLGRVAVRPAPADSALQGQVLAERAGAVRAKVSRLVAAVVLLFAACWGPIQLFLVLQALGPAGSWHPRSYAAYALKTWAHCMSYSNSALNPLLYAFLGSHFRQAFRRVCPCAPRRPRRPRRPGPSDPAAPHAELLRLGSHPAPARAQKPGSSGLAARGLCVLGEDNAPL
Muscarinic acetylcholine receptor M1 (Homo sapiens), sequence (P11229 whole entry, looked up): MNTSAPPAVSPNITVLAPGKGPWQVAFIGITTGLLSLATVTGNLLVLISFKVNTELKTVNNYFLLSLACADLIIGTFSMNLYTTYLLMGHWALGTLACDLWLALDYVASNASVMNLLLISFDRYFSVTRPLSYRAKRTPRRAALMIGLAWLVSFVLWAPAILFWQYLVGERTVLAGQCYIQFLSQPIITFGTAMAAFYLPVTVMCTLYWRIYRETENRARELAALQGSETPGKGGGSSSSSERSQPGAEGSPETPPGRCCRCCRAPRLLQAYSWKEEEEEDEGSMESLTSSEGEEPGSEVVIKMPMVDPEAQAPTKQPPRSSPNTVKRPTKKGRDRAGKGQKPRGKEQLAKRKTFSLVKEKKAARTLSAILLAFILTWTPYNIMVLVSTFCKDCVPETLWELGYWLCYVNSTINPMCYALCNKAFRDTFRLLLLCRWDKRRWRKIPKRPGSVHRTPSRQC
Gonadotropin-releasing hormone receptor (Homo sapiens), sequence (P30968 whole entry, looked up): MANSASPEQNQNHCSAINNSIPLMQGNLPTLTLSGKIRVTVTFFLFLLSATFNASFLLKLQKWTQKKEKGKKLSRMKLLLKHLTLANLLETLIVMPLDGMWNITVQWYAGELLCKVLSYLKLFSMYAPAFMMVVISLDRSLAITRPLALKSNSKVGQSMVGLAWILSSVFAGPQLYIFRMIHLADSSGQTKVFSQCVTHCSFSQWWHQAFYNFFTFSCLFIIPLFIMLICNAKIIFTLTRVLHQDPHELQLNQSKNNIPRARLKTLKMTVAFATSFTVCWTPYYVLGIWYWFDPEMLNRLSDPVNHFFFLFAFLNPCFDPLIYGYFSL
Beta-2 adrenergic receptor (Homo sapiens), sequence (P07550 whole entry, looked up): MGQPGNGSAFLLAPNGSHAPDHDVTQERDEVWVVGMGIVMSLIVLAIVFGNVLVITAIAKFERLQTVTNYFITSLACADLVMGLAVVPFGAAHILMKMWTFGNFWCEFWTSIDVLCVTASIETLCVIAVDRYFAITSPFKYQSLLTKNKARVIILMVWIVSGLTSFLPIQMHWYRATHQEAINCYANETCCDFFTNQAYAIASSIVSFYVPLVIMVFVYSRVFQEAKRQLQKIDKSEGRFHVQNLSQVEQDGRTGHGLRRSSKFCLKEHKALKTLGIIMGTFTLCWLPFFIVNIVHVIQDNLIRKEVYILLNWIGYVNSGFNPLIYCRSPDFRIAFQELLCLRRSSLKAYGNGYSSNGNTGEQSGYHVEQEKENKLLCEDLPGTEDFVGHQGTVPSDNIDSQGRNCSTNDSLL
5-hydroxytryptamine receptor 2A (Homo sapiens), sequence (P28223 whole entry, looked up): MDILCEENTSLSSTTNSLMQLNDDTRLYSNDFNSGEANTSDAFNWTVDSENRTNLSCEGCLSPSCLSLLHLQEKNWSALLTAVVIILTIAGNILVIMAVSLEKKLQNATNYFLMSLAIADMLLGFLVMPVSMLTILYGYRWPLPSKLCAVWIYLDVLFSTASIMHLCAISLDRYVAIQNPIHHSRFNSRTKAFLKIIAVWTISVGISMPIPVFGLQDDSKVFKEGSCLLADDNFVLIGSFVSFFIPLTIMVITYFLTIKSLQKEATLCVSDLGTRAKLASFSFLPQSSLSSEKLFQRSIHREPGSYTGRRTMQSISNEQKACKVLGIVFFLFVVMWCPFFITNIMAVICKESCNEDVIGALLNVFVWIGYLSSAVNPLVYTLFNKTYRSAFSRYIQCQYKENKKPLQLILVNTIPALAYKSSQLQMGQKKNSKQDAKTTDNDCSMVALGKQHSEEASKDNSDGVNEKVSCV

CC(=O)CC(=O)Nc1ccccc1C
not listed: [18] | [19] | [20]
inactive: all other assays above

CC1(C)C2=CCCC(C)(C)[C@]23CC[C@H]1C3
inactive: all assays above

CCc1ccc(Br)cc1
inactive: all assays above

CC(C)(CC(=O)O)C(=O)O
not listed: [16]
inactive: all other assays above
